Pf Dd2 inh = blocks in vitro growth of P. falciparum Dd2 | P. falciparum Dd2 growth, SYBR Green, 72 h | Potency, µM (series often up to 28.9 µM), without a hit: at the highest dose activity, negative = inhibition, actives largely listed as inhibitors | 120,000 compounds, 4.3% hits | AID 1347417; active = well fitted inhibition curve with a large enough effect;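 also: plate controls were DMSO vehicle for no effect and reference drug for full effect; nearly all actives have a fitted effect of over 65% in size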
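Readout: SYBR Green fluorescence, 485 nm excitation, 535 nm emission, after ~16 h lysis at 37C. Before that, Dd2-infected red cells (2.5% hematocrit) grew 72 h with compound, 29 uM top final concentration.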
* hit, by the source's call; i = inactive; [ ] = dose if it differs, or a comment. This excerpt belongs to a sample that is enriched for hits. Potency is read from the fitted curve at half-maximal effect.

SMILES	Pf Dd2 inh
COc1ccc(-c2cc([C@H]3CN4CC[C@H]3C[C@@H]4CNC(=O)c3ccco3)n(C)n2)cc1	-14%[44.1 µM]
CCOC(=O)c1cccc(NC(=O)c2cn(-c3cccc(OC)c3)c(=O)c3ccccc23)c1	14%
CCOc1ccc(S(=O)(=O)c2cn(CC)c3ccc(F)cc3c2=O)cc1	-2%
CCOC(=O)N1CCc2c(sc3c2c(=O)n(CCc2ccccc2)c(=O)n3CC(=O)Nc2cccc(C)c2)C1	i
O=C(Cc1c[nH]c2ccccc12)NCC(=O)N1CCCCCNC(=O)CC1c1ccccc1 (stereo unspecified)	-17%
O=C(NCCc1ccccn1)c1ccc(-c2nnc3ccc(NC(=O)C4CCC4)cn23)cc1	0.56µM*
c1ccc(CCc2noc(CN3CCCCC3CCn3cccn3)n2)cc1 (stereo unspecified)	i
COc1ccc(-c2cc([C@H]3CN4CC[C@H]3C[C@@H]4CNS(=O)(=O)c3ccc(NC(C)=O)cc3)n(C)n2)cc1	i
COc1ccccc1-c1ccc2ncc(Nc3ccccc3)n2n1	7.9µM*
CCc1ccc(NC(=O)CC2C(=O)N(c3ccc(Cl)cc3)C(=O)N2C2CCCC2)cc1 (stereo unspecified)	10µM*
Cn1nc(-c2cccs2)cc1[C@H]1CN2CC[C@H]1C[C@@H]2COC(=O)Nc1cccc(C(F)(F)F)c1	-8%
c1ccc(CCN2CCNc3cc(NCCN4CCOCC4)ncc3C2)cc1	-4%[44.1 µM]
COc1ccc(C(=O)N2C(C(=O)NC3CC3)COC23CCN(C(=O)Cc2cccs2)CC3)cc1 (stereo unspecified)	-21%
Cn1ncc(N2CCC(CNC(=O)c3ccc(F)cc3Cl)C2)cc1=O (stereo unspecified)	19%
CCOC(=O)c1ccc(NC(=O)CCC(=O)N2CCSc3ccccc32)cc1	i
CCCNC(=O)c1c(NC(=O)c2ccccc2)sc2c1CCC(C(C)(C)C)C2 (stereo unspecified)	11µM*
COc1ccc(C(=O)N2CC3(CCN(C)CC3)c3cc(OC)c(OCc4ccccc4)cc32)cn1	i
OCc1cccc(-c2ccc3ncc(Nc4ccnc(N5CCOCC5)c4)n3n2)c1	i
CCNC(=O)c1c(NC(=O)COc2ccc(F)cc2)sc2c1CCCC2	-2%
O=C(O)C[C@@H]1CCN(C(=O)Nc2cccc(C(F)(F)F)c2)C[C@@H]1CC1=NCCc2cc(F)ccc21	-14%
CCc1c(C)sc2c1CCN(Cc1cccc(OC)c1)C2c1ccccc1 (stereo unspecified)	7.9µM*
CCOc1ccc(/C=C/c2nc(C#N)c(N3CCCCCC3)o2)cc1	12%
CCn1nccc1C(=O)N1c2ccccc2CC1c1nnc(C2CC2)o1 (stereo unspecified)	i
CCOC(=O)c1ccc(NC(=O)CN(Cc2ccc(C)cc2)S(=O)(=O)c2ccc(C)cc2)cc1	i
COC(=O)c1c(SC)nc2ccccc2c1OCc1ccc(Br)cc1	i
SMILES	Pf Dd2 inh
Cc1cc(C)cc(N2CCC(NC(=O)c3ccc(Cl)s3)C2=O)c1 (stereo unspecified)	-22%
CCc1nc(-c2c3n(c(=O)n(Cc4cccc(Cl)c4)c2=O)CCCC3)no1	-9%
Cc1cc(C)n2nc(CNC(=O)c3cccc(N(C)C)c3)nc2n1	-20%
CC(=O)N1CCc2c(sc3c2c(=O)n(-c2ccccc2)c(=O)n3CC(=O)c2ccccc2)C1	0%
CCC(CC)c1cc([C@H]2CN3CC[C@H]2C[C@@H]3COC(=O)Nc2ccc(C(C)(C)C)cc2)nc(-c2ccncc2)n1	1.3µM*
Cc1ccc(Nc2nc(N)nc(N)c2S(=O)(=O)c2ccccc2)cc1	-5%
COc1ccccc1C(=O)N1c2ccccc2C(C)(c2ccc(Cl)cc2)CC1(C)C (stereo unspecified)	8.9µM*
CN(C(=O)c1ccc2cc[nH]c2c1)C1CCc2nn(C)c(=O)n2CC1 (stereo unspecified)	47%
O=C(Cc1ccc(F)cc1)N1CCC(n2cc(-c3nc(-c4ccccc4)no3)nn2)C1 (stereo unspecified)	-5%
CC(=O)Nc1ccc(CN2CCc3nc(C(C)C)nc(-c4ccc(Cl)cc4)c3CC2)cc1	1.1µM*
CC[C@H]1CN2CC[C@H]1C[C@@H]2CNS(=O)(=O)c1cccs1	-5%[44.1 µM]
CSc1ncc(Cl)c(C(=O)N(C)c2ccccc2)n1	i
CC(=O)N1CCC(C2CCN(S(=O)(=O)c3cccc(Cl)c3)C2)CC1 (stereo unspecified)	-18%
CCOCCn1cc(C2CCN(S(=O)(=O)c3c(C)cc(C)cc3C)CC2)c2ccccc21	-7%
COc1ccc2c(c1)c1c(c(=O)n(-c3ccc(OC)c(OC)c3)c(=O)n1Cc1ccccc1C)n2C	-3%
COc1cccc(Cn2c(C)c(CNC3CCCCC3)c(C(=O)O)c2C)c1	13%
COc1cncc(Nc2cnc3ccc(-c4cccc(CO)c4)nn23)c1	13µM*
Cc1cccc([C@H]2C[C@@H](O)[C@@H](O)[C@@H]2NCC2CCCC2)c1	-3%[44.1 µM]
